Experimental findings from PubChem BioAssay AID493240 (Broad Institute, 2011) are described below.

Among all 1,300 compounds or so, about 270 (21%) were called active. A selection follows. Measured potencies and affinities stand elsewhere. Unmarked numbers belong to inactive results. The rule behind the calls is not given here.

The assay can be described thus: cytotoxicity in parental SK-MEL-5 melanoma cells – cell-based, CellTiter-Glo, cherry-picked, set 3, orthogonal assay for MITF inhibitor project, dose response (AID 493240). Conditions: SK-MEL-5 viability, ATP luminescence (CellTiter-Glo), 24 h; series mostly up to 35 µM; activity change, negative = viability loss: at the top concentration. (ATP-based viability assays read luminescence as a measure of living cells.)
For the compound `CCOc1ccc(-n2c(C)cc(C(=O)CCl)c2C)cc1`, the “activity change, negative = viability loss” value is -41.3%.

As for `COc1ccc(-n2c(C)cc(C(=O)CCl)c2C)cc1`, the “activity change, negative = viability loss” value is -44.3%.

For the compound `CCN(CC)CC(=O)Nc1scc2c1c(=O)oc1ccccc12`, the “activity change, negative = viability loss” value is 9.99%.

With `CCN(Cc1ccc(OC)c(F)c1)C(=O)CCl`, the “activity change, negative = viability loss” value was -6.7%.

As to `COc1ccccc1N(C(=O)CCl)c1cn(C(C)=O)c2ccccc12`, the “activity change, negative = viability loss” value was -32.2%.

With `O=C(c1ccc(F)cc1)C(CN1CCOCC1)c1ccccc1` (stereo unspecified), the “activity change, negative = viability loss” value is -14.1%.

For `Cn1nnnc1Sc1ncnc2scc(-c3ccsc3)c12`, the “activity change, negative = viability loss” value is -1.66%.

For `Cn1nnnc1Sc1ncnc2scc(-c3ccc(F)cc3)c12`, the “activity change, negative = viability loss” value is -16.3%.

Consider `O=C(NC1=NCCS1)c1ccc(Cl)c(Cl)c1`, for which the “activity change, negative = viability loss” value was -7.94%.

For `O=C(Nc1ccc2nc(-c3ccccc3)[nH]c2c1)c1ccco1`, the “activity change, negative = viability loss” value was -12%.

With `COc1ccc(C(=O)/C=C/Nc2ccccn2)cc1`, the “activity change, negative = viability loss” value is -36.9%.

Turning to `O=C(/C=C\Nc1ccc2c(c1)OCO2)c1ccccn1`, the “activity change, negative = viability loss” value is -44.2%.

As for `CCN(CC)Cc1c(O)ccc2c1O/C(=C\C=C\c1ccccc1)C2=O`, the “activity change, negative = viability loss” value was -2.2%.

Consider `Cc1cc(/C=C(\C#N)C(=O)O)c(C)n1CC(C)C`, for which the “activity change, negative = viability loss” value is 12.1%.

Turning to `CN(C)c1ccc(/C=N\NC(=O)c2cccc3cc[nH]c23)cc1`, the “activity change, negative = viability loss” value was 7.77%.

Regarding `Cc1ccc(-c2nc(C#N)c(NCc3ccco3)o2)cc1`, the “activity change, negative = viability loss” value is -10%.

In the case of `Cc1ccccc1OCC(=O)Nc1cccc(C(=O)O)c1`, the “activity change, negative = viability loss” value is -8.49%.

Regarding `O=C(Nc1ccc2oc(-c3cccnc3)nc2c1)c1ccc([N+](=O)[O-])o1`, the “activity change, negative = viability loss” value was -13.7%.

As for `COc1ccccc1/C=C/C=N/NC(=O)c1cccs1`, the “activity change, negative = viability loss” value was 2.03%.

Regarding `Cc1cc(NC(=O)c2ccc([N+](=O)[O-])o2)ccc1NC(=O)c1ccco1`, the “activity change, negative = viability loss” value was -34.3%.

Take `CC(C)c1ccc(/C=C2\SC(=S)N(CCC(=O)N3CCCCC3CCO)C2=O)cc1` (stereo unspecified): the “activity change, negative = viability loss” value is -2.33%.

As to `CN(C)S(=O)(=O)c1cccc(NC(=O)CSc2nc3c(cc2C#N)C(=O)CC(C)(C)C3)c1`, the “activity change, negative = viability loss” value was -14.6%.

As for `O=C(CCC(=O)c1ccc[nH]1)c1ccc(Cl)cc1`, the “activity change, negative = viability loss” value is -5.44%.

With `CCOC(=O)N1CCN(C(=O)c2ccc(Cn3c(=S)[nH]c4ccc(Br)cc4c3=O)cc2)CC1`, the “activity change, negative = viability loss” value was -37%.

On to `C=CCNc1nc(-c2ccccn2)nnc1-c1ccccc1`, for which the “activity change, negative = viability loss” value is -21.7%.

`Cc1cc(C)c2nc3nc(C)cc(C)c3c(N)c2c1`: the “activity change, negative = viability loss” value is -25.4%.

Turning to `N#C/C(=C\C=C\c1ccccc1[N+](=O)[O-])C(=O)NCc1ccccc1`, the “activity change, negative = viability loss” value is -18.2%.

Consider `Cc1cc(Cl)ccc1OCCCC(=O)N1CCOCC1`, for which the “activity change, negative = viability loss” value was -12%.

As to `Cc1cccc(N(O)C(=O)Nc2cccc(Cl)c2)c1`, the “activity change, negative = viability loss” value is -4.38%.

Regarding `Nc1c(-c2ccccc2)cnc2c(-c3ccccc3)cnn12`, the “activity change, negative = viability loss” value is -13.3%.

For `CC(=O)c1ccc(Sc2nnnn2-c2ccccc2)c([N+](=O)[O-])c1`, the “activity change, negative = viability loss” value is -8.68%.

`Cc1ccc(-c2noc(-c3ccno3)n2)cc1`: the “activity change, negative = viability loss” value is -0.841%.

For the compound `Cc1cc(-n2c(C)cc(C(=O)CCl)c2C)no1`, the “activity change, negative = viability loss” value was -18.2%.

As to `Cc1ccc(OCCCCN2CCCCC2)c(Br)c1`, the “activity change, negative = viability loss” value is -4.91%.

As for `Clc1ccccc1CSc1nnc(-c2ccncc2)o1`, the “activity change, negative = viability loss” value was -11.6%.

Regarding `c1ccc(C[n+]2cccc3c4ccccc4ccc32)cc1`, the “activity change, negative = viability loss” value is -37.1%.

In the case of `CC1(C)Cc2c(sc(NC(=O)c3ccc4ncsc4c3)c2C(N)=O)C(C)(C)N1`, the “activity change, negative = viability loss” value is -34.2%.

Regarding `CS(=O)(=O)c1ccc2nc(NC(=O)c3ccccc3)sc2c1`, the “activity change, negative = viability loss” value is -12.4%.

On to `CCCN(CCC)C1=CC(=[N+]2CCCC2)CC(C)(C)C1`, for which the “activity change, negative = viability loss” value is -30.5%.

In the case of `Cc1nc(Sc2nnnn2C)c2c3c(sc2n1)CCC3`, the “activity change, negative = viability loss” value was -24.1%.

Turning to `COC(=O)c1ccc(-n2c(C)cc(C(=O)CCl)c2C)cc1`, the “activity change, negative = viability loss” value is -49.6%.

As for `Cc1ccc2c(c1)COc1c3ccc(C(=O)O)cc3nn1-2`, the “activity change, negative = viability loss” value is -36.1%.

On to `Nc1ccc(-c2cc3ccccc3c(=O)o2)cc1`, for which the “activity change, negative = viability loss” value was -23.3%.

On to `Nc1c(-c2ccc(Cl)cc2)nnn1-c1ccccc1`, for which the “activity change, negative = viability loss” value was -10.9%.

Regarding `Cc1ccc(NC(=O)c2cc(N3C(=O)C=CC3=O)ccc2N2CCOCC2)cc1`, the “activity change, negative = viability loss” value was -28.6%.

In the case of `COc1cc(OC)cc(-c2oc(=O)c3cc(OC)c(OC)cc3c2C(F)(F)F)c1`, the “activity change, negative = viability loss” value is 5.28%.

On to `O=C1c2ccccc2CN1c1ccccc1`, for which the “activity change, negative = viability loss” value was -2.83%.

As to `Cn1c(/C=C/c2cccc([N+](=O)[O-])c2)c([N+](=O)[O-])c(=O)n(C)c1=O`, the “activity change, negative = viability loss” value was -4.42%.

In the case of `O=C(O)c1cccc(NC(=O)c2cccc(NC(=O)C3CCCO3)c2)c1` (stereo unspecified), the “activity change, negative = viability loss” value is -11.9%.

In the case of `Oc1cc(NCCN2CCOCC2)cc2cccnc12`, the “activity change, negative = viability loss” value was -56.1%.

Consider `N#Cc1nc(/C=C/c2ccccc2)oc1NCCCN1CCOCC1`, for which the “activity change, negative = viability loss” value was -14.3%.

For the compound `CC(C)(C)c1cc(NCCCn2ccnc2)n2ncc(-c3ccccc3)c2n1`, the “activity change, negative = viability loss” value is -5.35%.

`O=c1c(Cl)c(Cl)cnn1Cc1ccc(F)cc1`: the “activity change, negative = viability loss” value is 2.13%.

For the compound `Cc1c(NC(=O)C(C)OC(=O)c2ccc([N+](=O)[O-])s2)c(=O)n(-c2ccccc2)n1C` (stereo unspecified), the “activity change, negative = viability loss” value was 6.54%.

For `Cc1cc(Sc2ncnc(N)c2[N+](=O)[O-])ncn1`, the “activity change, negative = viability loss” value was -23.4%.

As for `Fc1cccc(Cl)c1CSc1nnc(-c2ccncc2)o1`, the “activity change, negative = viability loss” value was 12.6%.

For the compound `Cc1ccc(OCC(=O)Nc2ccccc2F)cc1`, the “activity change, negative = viability loss” value is 4.09%.

As to `CN(CCC#N)C(=O)COC(=O)c1ccccc1C(=O)c1ccc(Cl)c([N+](=O)[O-])c1`, the “activity change, negative = viability loss” value is -14.9%.

Take `CCOC(=O)N1C(=O)[C@](CC)(c2ccccc2)N1C(=O)OCC`: the “activity change, negative = viability loss” value was -16.8%.

With `CC(C)C(=O)Nc1cccc(NC(=O)c2cc3ccccc3o2)c1`, the “activity change, negative = viability loss” value was -5.61%.

For `Cc1ccc(NC(=O)c2cc3ccccc3oc2=O)cc1S(=O)(=O)N(C)C`, the “activity change, negative = viability loss” value was -2.98%.

`Cc1ccc(S(=O)(=O)Nc2cccc3cccnc23)cc1`: the “activity change, negative = viability loss” value was 12.9%.

For the compound `COc1ccc(N/N=C/c2c(C(=O)O)ccc3ccccc23)cc1`, the “activity change, negative = viability loss” value is -18.1%.

On to `CC1C/C(=C\c2cccnc2)C(=O)/C(=C/c2cccnc2)C1` (stereo unspecified), for which the “activity change, negative = viability loss” value was -9.76%.

`C=C1C(=O)C=C[C@]2(C)C[C@@H]3OC(=O)[C@](C)(O)[C@H]3C[C@@H]12`: the “activity change, negative = viability loss” value is -25.9%.

Regarding `Cc1ccc2nc(NC(=O)c3ccc(Br)o3)sc2c1`, the “activity change, negative = viability loss” value is -6.22%.

For the compound `CC(C)C(NC(=O)OCc1ccccc1)C(=O)OCC(=O)N1CCCCC1` (stereo unspecified), the “activity change, negative = viability loss” value was 11.4%.

On to `CCOC(=O)c1ccc(NC(=O)c2nc(S(=O)(=O)Cc3ccccc3)ncc2Cl)cc1`, for which the “activity change, negative = viability loss” value is -33.5%.

Take `CCOC(=O)c1ccc(NC(=O)Cc2cccs2)cc1`: the “activity change, negative = viability loss” value is -5.41%.

For `CCc1ccc(Nc2nc(C)cc(C)n2)cc1`, the “activity change, negative = viability loss” value is -4.01%.

Take `Cc1cc(O)ccc1Nc1nc(-c2cccnc2)cs1`: the “activity change, negative = viability loss” value is -1.37%.

Take `Cc1c(C#N)c(O)n(CCO)c(=O)c1N=Nc1ccc2c(c1)COC2=O`: the “activity change, negative = viability loss” value was -30.3%.

Turning to `N#Cc1cnc2sc3ccccc3n2c1=N`, the “activity change, negative = viability loss” value is -13.4%.

As to `O=C(NCCSc1ccccc1)c1ccccc1F`, the “activity change, negative = viability loss” value is -5.63%.

With `COCn1c(COc2ccccc2)nc2ccccc21`, the “activity change, negative = viability loss” value is -33.2%.

For the compound `O=C(N/N=C/c1cccc(Oc2ccc([N+](=O)[O-])cc2[N+](=O)[O-])c1)c1cncc(Br)c1`, the “activity change, negative = viability loss” value was -16%.

As to `CN(C)c1ccc(NC(=O)Nc2ccc3c(c2)nnn3C)cc1`, the “activity change, negative = viability loss” value is 6.96%.

In the case of `CC1Cc2ccccc2N1C(=O)c1ccc(Br)o1` (stereo unspecified), the “activity change, negative = viability loss” value was -35.6%.

Regarding `O=C(c1cc2ccccc2oc1=O)N1CCN(c2ncccn2)CC1`, the “activity change, negative = viability loss” value was -6.63%.

For `CN(c1cccc(NC(=O)COc2ccc(Cl)cc2Cl)c1)S(C)(=O)=O`, the “activity change, negative = viability loss” value was -2.24%.

In the case of `Cc1ccc(OCC(=O)Nc2cccc(C)n2)c(C)c1`, the “activity change, negative = viability loss” value was 11.2%.

Turning to `CCOc1ccccc1-c1nc(-c2ccc(C)nc2OC)no1`, the “activity change, negative = viability loss” value was -0.189%.

On to `C=CCNC(=O)c1ccc2nc(Cc3ccc(OC)cc3)oc2c1`, for which the “activity change, negative = viability loss” value was 1.33%.

Take `O=C(Nc1nc2cc3c(cc2s1)OCO3)C1=COCCO1`: the “activity change, negative = viability loss” value is -32.8%.

Turning to `CCOCCCNC(=O)/C(C#N)=C/c1ccc(Cl)c([N+](=O)[O-])c1`, the “activity change, negative = viability loss” value was -34.9%.

In the case of `O=C(/C=C/c1ccc(Cl)cc1)c1ccc([N+](=O)[O-])o1`, the “activity change, negative = viability loss” value is -38.6%.

As for `Cc1nc2cc(NC(=O)Nc3cccc([N+](=O)[O-])c3)ccc2n1C`, the “activity change, negative = viability loss” value was -6.54%.

On to `O=C(Cc1ccccc1)Nc1ccc(NC(=O)c2ccco2)nc1`, for which the “activity change, negative = viability loss” value was -8.09%.

For the compound `CN(C)/C=N/c1ncc(C(=O)c2ccccc2)s1`, the “activity change, negative = viability loss” value was -12.3%.

Consider `C=C1C(=O)O[C@@]23[C@H]1CC[C@@H](C)[C@@H]2CC[C@@]1(C)O[C@@H]31`, for which the “activity change, negative = viability loss” value is 6.52%.

On to `COc1ccc2oc3ccc(OC)cc3c(=O)c2c1`, for which the “activity change, negative = viability loss” value was -16.6%.
